{
  "source": "PubChem BioAssay (NCI)",
  "note": "Compounds without any hit were thinned out: in the full panel of roughly 83,000, 20% have a hit.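 96-well plates, one dose, 48 hours. Percent growth reported; active if below 10.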 Unmarked numbers belong to inactive results. The source made the active and inactive calls.",
  "data": [
    {"test_system": "OVCAR-4 ovarian", "assay": "NCI-60 one-dose screen, 48 h (100 = growth as untreated, 0 = no growth, -100 = all killed)", "conditions": "10 µM unless noted", "values": [
      {"smiles": "NS(=O)(=O)c1ccc(Nc2nc(N/N=C/c3ccc(F)cc3)nc(Nc3ccccc3)n2)cc1", "growth": "55.5%"},
      {"smiles": "COc1ccc(-c2cc(-c3ccc(Cl)cc3)nc3nc(N)nn23)cc1", "growth": "102%"},
      {"smiles": "COc1ccc(Cn2cc3c(c2-c2cc(OC)c(OC)c(OC)c2)CCCc2cnoc2-3)cc1", "growth": "62.3%"},
      {"smiles": "CN(c1ccc(F)cc1)S(=O)(=O)c1ccc(-c2cnc(C3CC3)o2)cc1", "growth": "70.4%"},
      {"smiles": "COC[C@]12CC[C@@H](C)[C@H](C)[C@H]1C1=CC[C@@H]3[C@@]4(C)CCCNC(C)(C)[C@@H]4CC[C@@]3(C)[C@]1(C)CC2", "growth": "38%"},
      {"smiles": "C=C(C)[C@@H]1CC[C@]2(C(=O)ON)CC[C@]3(C)[C@H](CC[C@@H]4[C@@]5(C)C/C(=C/c6ccc(Br)cc6)C(=O)C(C)(C)[C@@H]5CC[C@]43C)[C@@H]12", "growth": "75.5%"},
      {"smiles": "CN(c1ccc(Br)cc1)S(=O)(=O)c1ccc(-c2cnc(C3CC3)o2)cc1", "growth": "70.1%"},
      {"smiles": "CCCCCCNC(=O)Oc1ccc(/C(=C(\\C)c2ccc(Cl)cc2)c2ccc(OCCN(C)C)cc2)cc1", "growth": "74.5%"},
      {"smiles": "C=C(C)[C@@H]1CC[C@]2(COS(C)(=O)=O)CC[C@]3(C)[C@H](CC[C@@H]4[C@@]5(C)CCCNC(C)(C)[C@@H]5CC[C@]43C)[C@@H]12", "growth": "95.8%"},
      {"smiles": "O=C(NNc1nc2cc(F)ccc2n2cncc12)c1cnccn1", "growth": "31.1%"},
      {"smiles": "CN1CCN(c2ccc3c(C(N)=O)c(NC(=O)c4ccc(C(C)(C)C)cc4)sc3c2)CC1", "growth": "92.3%"},
      {"smiles": "NC(=O)C(=Cc1ccc(Cl)cc1)C(N)=O", "growth": "62.3%"},
      {"smiles": "CCN1C(=O)N(CC)C2SC(N/N=C/C=C/c3ccccc3OC)=NC21", "note": "(stereo not drawn)", "growth": "68.6%"},
      {"smiles": "CC(=O)C1=NN(c2ccc(Cl)cc2)C(=O)CN1C", "growth": "114%"},
      {"smiles": "CCOC(=O)c1c(NCC(=O)Nc2ccc(Br)cc2)sc2c1CCCC2", "growth": "35.5%"},
      {"smiles": "CN1CCN(c2ccc3c(c2)nc(NNC(=O)c2ccncn2)c2cccn23)CC1", "growth": "36.4%"},
      {"smiles": "CCOc1c(C#N)c(Nc2ccc(S(N)(=O)=O)cc2)c(C#N)c2nnc(C)n12", "growth": "117%"},
      {"smiles": "O=c1[nH]c(CNc2ccc(NCc3c(-c4ccccc4)no[n+]3[O-])cc2)nc2c1cnn2-c1ccccc1", "growth": "64.3%"},
      {"smiles": "C#CCOc1ccc(C(Nc2ccc(Cl)cc2)c2nnnn2C2CCCCC2)cc1", "note": "(stereo not drawn)", "growth": "82.6%"},
      {"smiles": "COc1cc(/C=N/Nc2ccnc3cc(Cl)ccc23)cc(OC)c1O", "growth": "-50.2% (active)"},
      {"smiles": "COc1cc(C(=O)C[n+]2ccc3ccccc3c2)cc(OC)c1OC", "growth": "104%"},
      {"smiles": "Cc1ccc(NC(=O)c2ccc(CN3CCN(C)CC3)c(I)c2)cc1Oc1ccc(-c2[nH]nc3ncnc(N)c23)cc1", "growth": "96.1%"},
      {"smiles": "COc1ccc(Cn2cc3c(c2-c2ccccc2)CCCc2cnoc2-3)cc1", "growth": "90.2%"},
      {"smiles": "N#Cc1c(NC(=O)c2ccc(F)c(Cl)c2)sc2c1CCC(=O)C2", "growth": "-52% (active)"},
      {"smiles": "c1ccc(-c2c(-c3ccccc3)[n+](Cc3ccc4ccccc4c3)c(-c3ccccc3)n2Cc2ccc3ccccc3c2)cc1", "growth": "-75% (active)"},
      {"smiles": "CCOC(=O)C1=C(C)N=C2Sc3ccccc3N2C1c1ccccc1", "note": "(stereo not drawn)", "growth": "91.9%"},
      {"smiles": "CCn1c2ccc(/C=N/NS(=O)(=O)CCN(C)C)cc2c2cc(/C=N/NS(=O)(=O)CCN(C)C)ccc21", "growth": "99.8%"},
      {"smiles": "Cn1cc2c(c1)-c1c(sc3nc(-c4ccc(NC(=O)Nc5cc(C(C)(C)C)on5)cc4)cn13)CC2", "growth": "57.7%"},
      {"smiles": "CCOC(=O)c1c(NC(=O)c2ccc(C(C)(C)C)cc2)sc2cc(OCCN3CCCCC3)ccc12", "growth": "102%"},
      {"smiles": "COc1ccccc1/C=C/C=N/NC1=NC2C(S1)N(C)C(=O)N2c1ccccc1", "note": "(stereo not drawn)", "growth": "56.8%"},
      {"smiles": "CC1(C)CC[C@]2(C(=O)O)CC[C@]3(C)C(=CCC4[C@@]5(C)C[C@@H](O)[C@@H]6OC(c7cccc([N+](=O)[O-])c7)OC[C@@]6(C)C5CC[C@]43C)C2C1", "note": "(stereo partly drawn)", "growth": "83.2%"},
      {"smiles": "CN(C)c1ncc(/C=C2\\SC(=S)N(Cc3ccccc3Cl)C2=O)s1", "growth": "2.09% (active)"},
      {"smiles": "O=C(/C=C1\\C=CN(CCCCO)c2ccccc21)n1ccc2ccccc21", "growth": "107%"},
      {"smiles": "C#C[C@]1(O)CC[C@H]2[C@@H]3CC=C4c5sc(Nc6nc(C)cc(OC)n6)nc5CC[C@]4(C)[C@H]3CC[C@@]21C", "growth": "88.4%"},
      {"smiles": "Oc1ccccc1/C=N/Nc1nc(N/N=C/c2ccccc2O)nc(N2CCOCC2)n1", "growth": "-11.7% (active)"},
      {"smiles": "IP(CCCSc1n(Cc2ccc3ccccc3c2)c(-c2ccccc2)c(-c2ccccc2)[n+]1Cc1ccc2ccccc2c1)(c1ccccc1)(c1ccccc1)c1ccccc1", "growth": "23.2%"},
      {"smiles": "Cn1cc(-c2nnc(N)nc2-c2cn(C)c3ccc(F)cc23)c2cc(F)ccc21", "growth": "97.4%"},
      {"smiles": "N/C(=N\\OC(=O)CSc1nc2ccccc2s1)c1ccc(Cl)cc1", "growth": "107%"}
    ]}
  ]
}
